ERG Ets-DNA blk = qHTS for Small Molecule Inhibitors of the ERG Ets/DNA interaction | AID 624246, 2012 | Transcriptional regulator ERG (Homo sapiens), P11308 | actives 0.028% (n = 370,000) | fluorescence polarization, His-ERG Ets domain / labelled DNA | Potency, µM (series often up to 76.9 µM), for the others: at the highest dose FP activity, negative = inhibition, most hits filed as inhibitors; active = well fitted inhibition curve with a large enough effect in the polarisation, with a control signal flat; inconclusive = small, poorly fitted or top-dose-only effect, or effect the other way, or a change in a side signal; inactive = no such curve, though single readings can be large or run the other way; the % refers to the polarisation;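 note: polarization taken with two DNA probes labelled with fluorescein and Texas red; % of control where 0% means no effect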
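His-tagged ERG Ets domain (1 uM in the protein solution; 300mM KCl, 50mM Tris-HCl, 1mM EDTA, 1mM DTT, pH 7.5) received compound, then a probe mix of 5 nM fluorescein-DNA and 100nM Texas-615-DNA. Fluorescence polarization was read for both dyes.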
WRN helicase inh = qHTS for Inhibitors of WRN Helicase; actives 0.46% (n = 360,000); WRN helicase unwinding, fluorescent forked duplex, kinetic; Bifunctional 3'-5' exonuclease/ATP-dependent helicase WRN (Homo sapiens), Q14191; Potency, µM (doses to about 114 µM), inactives show top-dose activity change, negative = inhibition, actives largely listed as inhibitors; note: % is set by controls: 0 for no effect and ±100 for the full control effect; nearly all actives have a fitted effect of over 55% in size
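WRN at 20 nM final was preincubated with compound for 15 min at room temperature; reaction started with 100 nM forked duplex oligonucleotide carrying fluorophore and quencher plus 2 mM ATP (final). Unwinding followed kinetically by red fluorescence (ex 525/em 598 nm).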
BLM helicase inh = qHTS Assay for Inhibitors of Bloom's syndrome helicase (BLM); recombinant BLM DNA unwinding, fluorescence dequenching; actives 0.2% (n = 350,000); Potency, µM (titrated, usually from 56.1 µM), for inactives: at the highest dose activity change, negative = inhibition, usual class: inhibitors;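 note: plate controls were vehicle for no effect and no enzyme for full effect; nearly all actives have a fitted effect of over 35% in size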
RECQ1 inh-1 = qHTS Assay for Inhibitors of RecQ-Like Dna Helicase 1 (RECQ1). RECQ1 DNA unwinding, red fluorescence kinetic read. Potency, µM (highest dose often 57.3 µM), for the others: top-dose activity, negative = inhibition, hits mostly inhibitors. actives 0.54% (n = 240,000);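 note: plate controls were vehicle for no effect and no enzyme for full effect; nearly all actives have a fitted effect of over 30% in size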
Target sequence (P46063 whole entry, looked up): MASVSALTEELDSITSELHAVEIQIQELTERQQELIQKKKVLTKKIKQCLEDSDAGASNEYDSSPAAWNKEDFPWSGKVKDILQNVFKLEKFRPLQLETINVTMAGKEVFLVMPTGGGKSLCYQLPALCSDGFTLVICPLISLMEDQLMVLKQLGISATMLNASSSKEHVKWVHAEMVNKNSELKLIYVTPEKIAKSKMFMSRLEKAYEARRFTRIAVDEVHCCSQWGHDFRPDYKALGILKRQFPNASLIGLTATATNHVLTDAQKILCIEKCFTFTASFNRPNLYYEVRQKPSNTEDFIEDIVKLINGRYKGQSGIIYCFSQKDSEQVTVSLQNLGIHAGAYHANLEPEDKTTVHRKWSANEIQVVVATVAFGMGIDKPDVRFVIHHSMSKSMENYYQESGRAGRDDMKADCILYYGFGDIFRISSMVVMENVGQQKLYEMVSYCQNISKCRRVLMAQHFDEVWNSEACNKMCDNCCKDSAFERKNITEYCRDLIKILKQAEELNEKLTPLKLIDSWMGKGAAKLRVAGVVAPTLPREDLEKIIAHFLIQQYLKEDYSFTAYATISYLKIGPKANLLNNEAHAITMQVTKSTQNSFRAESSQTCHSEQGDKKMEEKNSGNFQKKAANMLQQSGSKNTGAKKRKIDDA
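50 nM RECQ1T1 preincubated 15 min with compound in Tris pH 8.0 buffer with MgCl2, DTT, Tween-20 and 2.5 ug/ml poly(dI-dC); started with 200 nM TAMRA/BHQ-2 forked duplex and 2 mM ATP. Unwinding read as fluorescence (525/598 nm), two reads 2 h apart.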
APEX1 inh = qHTS Assay for Inhibitors of the Human Apurinic/apyrimidinic Endonuclease 1 (APE1). DNA repair nuclease/redox regulator APEX1 (Homo sapiens), P27695. recombinant APE1, TAMRA/BHQ-2 abasic DNA cleavage fluorescence. Potency, µM (highest dose often 65.8 µM), for inactives: at the highest dose activity change, negative = inhibition, actives largely listed as inhibitors. actives 0.35% (n = 350,000). AID 2517, 2012;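 note: plate controls were vehicle for no effect and reference inhibitor for full effect; nearly all actives have a fitted effect of over 55% in size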
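Quantitative HTS: incision of a TAMRA/BHQ-2 double-stranded substrate bearing a tetrahydrofuran abasic site by 0.75 nM APE1 raises fluorescence. Substrate 50 nM final, added after 15 min compound preincubation at room temperature; progress as third-minus-first kinetic read difference.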
KAT2A inh = qHTS Assay for Inhibitors of GCN5L2; Histone acetyltransferase KAT2A (Homo sapiens), Q92830; GCN5L2 HAT assay, ThioGlo1 CoA-SH fluorescence; Potency, µM (titrated, usually from 58.9 µM), for inactives: at the highest dose activity change, negative = inhibition, most hits filed as inhibitors; actives 0.21% (n = 390,000); AID 504327, 2011; note: % is set by controls: 0 for no effect and ±100 for the full control effect
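Free CoA generated was detected with ThioGlo1 (50uM) fluorescence at Ex340nm/Em540nm, read immediately and after 20 min at room temperature. Enzyme, 20 nM in HEPES pH 7.5 buffer, saw compounds 15 min before adding 75uM H3(1-25) peptide and 70uM acetyl-CoA.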
RECQ1 conf = Confirmation qHTS Assay for Inhibitors of RecQ-Like Dna Helicase 1 (RECQ1); shares compounds with RECQ1 inh-1; RECQ1 helicase DNA unwinding, fluorescence; Potency, µM (titrated, usually from 229 µM), inactives show at the highest dose activity change, negative = inhibition, most hits filed as inhibitors; actives 28% (n = 610); note: % is set by controls: 0 for no effect and ±100 for the full control effect; nearly all actives have a fitted effect of over 45% in size
ADP FP counter = Counterscreen for RECQ1 Inhibitors: ADP Fluorescence Polarization Displacement Assay; AID 2711, 2010; actives 27% (n = 530); ADP fluorescence polarization displacement counterscreen; shares compounds with RECQ1 inh-1; Potency, µM (series often up to 228 µM), inactives show at the top dose activity change, negative = inhibition, usual class: inhibitors; note: % is set by controls: 0 for no effect and ±100 for the full control effect; nearly all actives have a fitted effect of over 45% in size
RECQ1 inh-2 = Confirmation qHTS Assay for Inhibitors of RecQ-Like Dna Helicase 1 (RECQ1) - Round 2 Cherry Picks. shares compounds with RECQ1 inh-1. Potency, µM (series often up to 119 µM), inactives show top-dose activity, negative = inhibition, most hits filed as inhibitors. recombinant RECQ1 DNA unwinding, red fluorescence. AID 504841, 2011. actives 15% (n = 1,100); note: % is set by controls: 0 for no effect and ±100 for the full control effect; nearly all actives have a fitted effect of over 50% in size
* = called active by the depositor; i = inactive; ? = inconclusive; nt = no result given; [ ] = remark or other dose. Compounds with a hit are over-represented: about 0.88% of the library has one in this group of screens. Unless noted, calls come from the whole dose curve; as a rule, active = well fitted curve in the direction sought with a large enough effect; inconclusive = small, poorly fitted or top-dose-only effect, or another doubt; inactive = no such curve, though single readings can be large; an effect the other way counts as inactive or inconclusive. Potency is the fitted concentration of half-maximal effect.

SMILES	ERG Ets-DNA blk	WRN helicase inh	BLM helicase inh	RECQ1 inh-1	APEX1 inh	KAT2A inh	RECQ1 inh-2	others
CCc1ccc(-n2c(SCC(=O)N3Cc4ccccc4CC3C(=O)O)nnc2-c2ccncc2)cc1 (centres undefined)	9%	-7%[11.6 µM]	0%	i	-3%	1%	nt	RECQ1 conf=20%;ADP FP counter=-6%
N=C1/C(=C\c2coc3ccc(O)cc3c2=O)C(=O)N=C2SC=CN12	60%	56µM*	-28%	25µM*	2%	-7%	56µM*
CCCN(CCC)C(=O)c1c2c(nc3ccccc13)C(=O)N(C1CCCCC1)C2	4%	nt	-2%	nt	nt	-3%	nt
C[C@H]1Cc2c(COc3ccccc3)nc3c(c2CO1)CN(C(=O)c1cccnc1)CC3	nt	nt	0%[12.4 µM]	i[11.5 µM]	-2%[12.4 µM]	nt	nt
Cc1nc2c(ccc3nc(NC(=O)C(c4ccccc4)c4ccccc4)sc32)s1	0%	-5%	-10%	25µM*	?	-12%	-22%
COc1ccc(Cn2nnnc2C(c2cccnc2)N2CCN(c3ccc(O)cc3)CC2)cc1 (centres undefined)	nt	-4%	-2%	1.3µM*	10%	-13%	0%	RECQ1 conf=0%[114 µM];ADP FP counter=8%[91.9 µM]
CCC(=O)N(C)/C=C1\Sc2ccccc2C1=O	2%	-3%	0%	-4%	-1%	-13%	nt
CCC(C(=O)O)c1ccccc1 (centres undefined)	nt	nt	-8%	16%	16%	3%	nt
CC(=O)Oc1ccc2c(c1)CC[C@@H]1[C@@H]2CC[C@]2(C)[C@@H](O)CC[C@@H]12	nt	nt	nt	nt	13%	nt	nt
COn1c(SCc2cccc(Cl)c2)nc2ccccc2c1=O	12%	-8%	-8%	7.1µM*	11%	24%	-13%	RECQ1 conf=2%[114 µM];ADP FP counter=?
O=[N+]([O-])c1ccc(-c2cnc(SC(c3ccccc3)c3ccccc3)[nH]2)cc1	0%	-7%	-8%	-16%	-4%	-5%	nt
S=c1nc(-c2cccc(Cl)c2)[nH][nH]1	-19%	-13%	2%	-4%	2%	-17%	nt
Cc1ccccc1-c1nc(NCc2cccs2)c2ccccc2n1	nt	nt	-14%	-14%	?	-24%	nt
O=C1NC(=S)S/C1=C\C=C\c1ccc([N+](=O)[O-])o1	30%	40µM*	-14%	13µM*	2.8µM*	-23%	nt	RECQ1 conf=?
Cc1ccc(S(=O)(=O)N(CC(=O)Nc2cccc(N(C)S(C)(=O)=O)c2)c2ccc(Cl)c(Cl)c2)cc1	nt	-13%	-12%	7.1µM*	-3%	-9%	-9%	RECQ1 conf=?;ADP FP counter=6%[91.9 µM]
COc1cccc(Nc2ncc3nc(-c4cccs4)c(=O)n(C[C@H]4CCCO4)c3n2)c1	nt	nt	-3%	i	0%	-9%	nt
C/C=C1\COC(C(=O)NCc2ccccn2)(C(F)(F)F)C=C1C=C(C)C (centres undefined)	nt	nt	-6%	i	-6%	nt	nt
O=C(NCc1ccc(F)cc1)c1cc(C2CCCCN2S(=O)(=O)c2ccc(F)cc2F)on1 (centres undefined)	nt	-7%	nt	nt	nt	nt	nt
CC1=C(O)C(=O)C(C2=C(O)C(=O)C(C)=C(O)C2=O)=C(O)C1=O	-4%	-2%	nt	nt	nt	nt	nt
O=C(NCc1ccccc1Cl)c1cc(C(=O)C2CC2)c[nH]1	-10%	-3%	-1%	nt	7%	-2%	nt
Cc1cc(/C=C2\C(=N)N3N=C(c4ccco4)SC3=NC2=O)c(C)n1Cc1ccccc1	8%	?	-24%	?	-5%	?	?
O=[N+]([O-])c1cc2c(cc1/C=N/n1c(-c3ccccn3)n[nH]c1=S)OCO2	nt	8%	-11%	-4%	?	-7%	nt
C=CCc1cccc(/C=N/NC(=O)CN2CCN(Cc3ccccc3)CC2)c1O	nt	nt	-24%	22µM*	19%	-20%	nt	RECQ1 conf=?;ADP FP counter=11µM*
CC(C)(C)n1ncc2c(=O)n(Cc3ccc(C#N)cc3F)cnc21	nt	nt	nt	nt	-2%	nt	nt
CCOC(=O)CN1C(=O)S/C(=C/c2ccc3c(c2)n(C)c(=O)n3C)C1=O	-4%	-8%	5%	-4%	19%	2%	nt
SMILES	ERG Ets-DNA blk	WRN helicase inh	BLM helicase inh	RECQ1 inh-1	APEX1 inh	KAT2A inh	RECQ1 inh-2	others
C/C(=N\NC(=O)c1ccncc1)c1cc2ccccc2oc1=O	0%	-31%	1%	-4%	2%	-11%	nt
O=C(CSc1nc(-c2ccc(F)cc2)cs1)NC(=O)NCc1ccco1	-14%	-12%[57.1 µM]	-12%	35µM*	-11%	-1%	?
COC(=O)COc1ccc(C2Nc3c(Cl)ccc(C(=O)O)c3C3C=CCC32)cc1 (centres undefined)	19%	22µM*	-6%	28µM*	?	-23%	?
COc1cc2c(cc1OC)C1O[C@](c3ccsc3)(C2)Oc2c1c(=O)oc1ccc(F)cc21	nt	nt	-5%[12.4 µM]	nt	-21%[12.4 µM]	5%[12.7 µM]	nt
COc1cc(CN(C(=O)c2oc3ccccc3c2C)C2CCS(=O)(=O)C2)cc(OC)c1OC (centres undefined)	-1%	nt	-1%	nt	nt	-2%	nt
O=C(CC(=O)c1cc(Cl)ccc1O)c1ccccc1	nt	-14%	-1%	-12%	1%	-16%	nt
O=C(N/N=C/c1cccc(NC(=O)c2ccc(Cl)cc2)c1)c1ccc(O)cc1	13%	-23%	-1%	18µM*	?	-19%	nt	RECQ1 conf=112µM*;ADP FP counter=19%[91.9 µM]
CC(=O)OC1CCC2C3CCc4cc(O)ccc4C3CCC12C (centres undefined)	0%	-9%	2%	16µM*	nt	6%	nt	RECQ1 conf=9%;ADP FP counter=8.9µM*
CCOC(=O)c1ccc(NC(=S)N2CCSC2c2ccc(Cl)cc2)cc1 (centres undefined)	-1%	-12%	-6%	?	-2%	-7%	-10%
